Measurements from PubChem BioAssay AID720697 (Broad Institute, 2013).
Potency and affinity values are given separately. Results filed as inconclusive are left out. Where a call stands in place of a potency, no number is given. Active and inactive are the calls of the source.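 Rule for the calls: active = signal loss with fitted half-maximal concentration at or below twice the top valid tested dose in every test run; inconclusive = runs disagree, flat 30 to 70% signal loss, or poor fit; inactive = all runs flat, opposite direction, or potency beyond limit.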

Assay: general mammalian cell viability loss – inhibitor set, cherry-pick, set 2, cytotoxicity control for miR-122 modulator project, dose response (AID 720697)

| Compound | outcome |
| --- | --- |
| C[C@H](CO)N1C[C@H](C)[C@@H](CN(C)Cc2ccc(C(F)(F)F)cc2)Oc2ccc(NS(=O)(=O)c3ccc(Cl)cc3)cc2CC1=O | inactive |
| C[C@@H]1CN([C@H](C)CO)S(=O)(=O)c2ccc(C3=CCCCC3)cc2O[C@@H]1CN(C)C(=O)Cc1ccncc1 | inactive |
| Cc1cccc(NC(=O)Nc2ccc3c(c2)C(=O)N(C)[C@@H]2CC[C@H](CC(=O)NCc4ccccc4Cl)O[C@H]2CO3)c1 | inactive |
| COc1ccc(-c2nc(NC(=O)CSc3nnc(C)s3)ns2)cc1 | inactive |
| C[C@H](CO)N1C[C@H](C)[C@@H](CN(C)Cc2ccc(-c3ccccc3)cc2)Oc2ncc(C#CCN(C)C)cc2C1=O | inactive |
| CCN(C[C@H]1N[C@H](CO)[C@H]1c1ccc(C2=CCCC2)cc1)C(=O)c1cccnc1 | inactive |
| c1ccc(-n2nnnc2NCCc2c[nH]c3ccccc23)cc1 | inactive |
| CC(=O)N1[C@@H](CO)[C@@H](c2ccccc2)[C@@H]1CNC(=O)CN1CCOCC1 | inactive |
| O=C(NC[C@H]1[C@@H](c2ccccc2)[C@@H](CO)N1CC1CCCC1)c1ccncc1 | inactive |
| Cc1cc(C)cc(NC(=O)c2ccc(CSc3nnc(C)s3)cc2)c1 | inactive |
| C=CCc1ccccc1OCC(O)CN1CCN(CCN2C(=O)c3cccc4cccc(c34)C2=O)CC1 (centres undefined) | inactive |
| CN1C(=O)c2cc(NC(=O)c3cccs3)ccc2OC[C@@H]2O[C@H](CC(=O)NCC(F)(F)F)CC[C@H]21 | inactive |
| CN1C(=O)c2cc(NC(=O)c3cccs3)ccc2OC[C@@H]2O[C@H](CC(=O)NCCN3CCCCC3)CC[C@H]21 | inactive |
| Cc1ccc(S(=O)(=O)Nc2ccc3c(c2)C(=O)N(C)[C@@H]2CC[C@H](CC(=O)NCCc4ccncc4)O[C@@H]2CO3)cc1 | inactive |
| CC(=O)Oc1ccc2c(c1)C(=O)c1ccccc1CO2 | inactive |
| COc1ccc(-c2cc(C3CCN(c4ccc(C(C)=O)cc4[N+](=O)[O-])CC3)[nH]n2)cc1 | inactive |
| CO[C@H]1CN(C)C(=O)c2cc(NC(C)=O)ccc2OC[C@@H](C)N(C(=O)CC2CC2)C[C@H]1C | inactive |
| CC(C)C(=O)Nc1ccc2c(c1)C(=O)N(C)[C@@H]1CC[C@@H](CC(=O)N[C@H](C)c3ccccc3)O[C@@H]1CO2 | inactive |
| O=C(c1cccnc1)N1C[C@H]2[C@@H](c3ccccc31)[C@H](CO)N2C(=O)Nc1ccccc1Cl | inactive |
| CCC(=O)N1[C@H](CO)[C@H](c2ccccc2)[C@@H]1CN(CC)C(=O)c1ccccc1 | inactive |
| CCN(C[C@@H]1[C@@H](c2ccccc2)[C@H](CO)N1C(C)=O)C(=O)NC(C)C | inactive |
| COCC(=O)N1[C@@H](CO)[C@@H]2c3ccccc3N(C(=O)c3cccnc3)C[C@@H]21 | inactive |
| CN1C(=O)c2cc(NC(=O)Nc3ccc(Cl)cc3)ccc2OC[C@@H]2O[C@@H](CC(=O)NCCN3CCCCC3)CC[C@H]21 | inactive |
| CCCCN(CCCC)C(=O)CN(C)S(=O)(=O)c1ccc2c(c1)n(C)c(=O)c(=O)n2C | inactive |
| CN(C)CCCNC(=O)C[C@@H]1CC[C@@H]2[C@@H](COc3ccc(NC(=O)NC4CCCC4)cc3C(=O)N2C)O1 | inactive |
| CN1C(=O)c2cc(NC(=O)c3cc(F)cc(F)c3)ccc2OC[C@@H]2O[C@@H](CC(=O)O)CC[C@@H]21 | inactive |
| CCNC(=O)C[C@@H]1CC[C@H]2[C@H](COc3ccc(NC(=O)c4ccccc4)cc3C(=O)N2C)O1 | inactive |

| Compound | outcome |
| --- | --- |
| CN1C(=O)c2cc(NC(=O)c3cccs3)ccc2OC[C@@H]2O[C@@H](CC(=O)NCCN3CCCCC3)CC[C@@H]21 | inactive |
| CN(C[C@H]1[C@H](c2ccccc2)[C@@H](CO)N1CC1CC1)C(=O)c1cccc(F)c1 | inactive |
| N=c1n(CC(=O)c2ccc(Br)s2)c2ccccc2n1Cc1ccccc1 | inactive |
| COC(=O)C[C@H]1CC[C@@H]2[C@@H](COc3ccc(NC(=O)c4ccc(F)c(F)c4)cc3C(=O)N2C)O1 | inactive |
| CCOC(=O)c1nc(C)n(-c2ccc(Cl)cc2Cl)n1 | inactive |
| C[C@@H]1CN([C@H](C)CO)S(=O)(=O)c2ccc(C3=CCCC3)cc2O[C@@H]1CN(C)C(=O)c1ccc(F)cc1 | inactive |
| CNC(=O)C[C@@H]1CC[C@@H]2[C@H](COc3ccc(NC(=O)NC(C)C)cc3C(=O)N2C)O1 | inactive |
| CNC(=O)C[C@H]1CC[C@@H]2[C@H](COc3ccc(NC(=O)Nc4cccc(F)c4)cc3C(=O)N2C)O1 | inactive |
| CCN(C[C@H]1[C@H](c2ccccc2)[C@H](CO)N1C(=O)COC)S(C)(=O)=O | inactive |
| C/C=C/c1ccc([C@@H]2[C@H](CO)N[C@H]2CN(CC)C(=O)CN2CCOCC2)cc1 | inactive |
| CN1C(=O)c2cc(NC(=O)c3cccs3)ccc2OC[C@H]2O[C@H](CC(=O)NCC(F)(F)F)CC[C@H]21 | inactive |
| N=c1c2c(-c3ccccc3)c(-c3ccccc3)n(Cc3ccccc3)c2ncn1CCO | inactive |
| CCCC(=O)Nc1ccc2c(c1)C(=O)N(C)[C@H]1CC[C@@H](CC(=O)NCCN3CCCCC3)O[C@H]1CO2 | inactive |
| COc1ccc(CNC(=O)C[C@H]2CC[C@H]3[C@H](COc4ccc(NC(=O)C(C)C)cc4C(=O)N3C)O2)cc1 | inactive |
| COc1ccc(S(=O)(=O)N(C)C[C@@H]2Oc3cc(-c4cccc(F)c4)ccc3S(=O)(=O)N([C@H](C)CO)C[C@H]2C)cc1 | inactive |
| CO[C@@H]1CN(C)C(=O)c2ccc(NS(=O)(=O)c3ccc(C)cc3)cc2OC[C@@H](C)N(C(=O)NC(C)C)C[C@H]1C | inactive |
| COC(=O)c1c(N)nc(C)n1-c1ccc(OC)cc1 | inactive |
| CO[C@@H]1CN(C)C(=O)c2cc(NC(=O)Nc3cc(Cl)cc(Cl)c3)ccc2OC[C@H](C)NC[C@H]1C | inactive |
| C/C=C/c1ccc([C@H]2[C@@H](CO)N(C(=O)CC)[C@H]2CNC(=O)CC)cc1 | inactive |
| CC(=O)Nc1ccc2c(c1)C(=O)N(C)[C@@H]1CC[C@@H](CC(=O)NCc3ccc(Cl)cc3)O[C@H]1CO2 | inactive |
| COCC(=O)N1[C@H](CO)[C@@H](c2ccccc2)[C@H]1CNC(=O)c1ccccn1 | inactive |
| Cc1cccc(NC(=O)c2sc3nc(-c4ccc(F)cc4)cn3c2C)n1 | inactive |
| CCC(=O)N1[C@@H](CO)[C@@H](c2ccccc2)[C@@H]1CN(C(C)C)S(C)(=O)=O | inactive |
| O=C(C1CC1)N(CCN(C(=O)C1CC1)c1ccccc1)c1ccccc1 | inactive |
| CCC(=O)N1[C@H](CO)[C@@H](c2ccccc2)[C@H]1CN(C(C)C)S(C)(=O)=O | inactive |
| Nc1ccc(Oc2ccc(Br)cc2)cc1 | inactive |
| COCC(=O)N(C[C@@H]1N[C@H](CO)[C@H]1c1ccc(-c2cccnc2)cc1)C(C)C | inactive |

| Compound | outcome |
| --- | --- |
| CCCC(=O)Nc1ccc2c(c1)C(=O)N(C)[C@@H]1CC[C@H](CC(=O)NCc3cccc(F)c3)O[C@H]1CO2 | inactive |
| CN1C(=O)c2cc(NC(=O)c3cccc(F)c3)ccc2OC[C@@H]2O[C@@H](CC(=O)O)CC[C@@H]21 | inactive |
| C/C=C/c1ccc([C@@H]2[C@@H](CNC(=O)CC)N(Cc3ccccn3)[C@H]2CO)cc1 | inactive |
| COC(=O)C[C@@H]1CC[C@H]2[C@@H](COc3ccc(NC(=O)c4ccc(F)c(F)c4)cc3C(=O)N2C)O1 | inactive |
| C=CCNC(=S)NNC(=O)c1cccn(Cc2ccc(Cl)c(Cl)c2)c1=O | inactive |
| CCN(C[C@H]1[C@H](c2ccccc2)[C@@H](CO)N1S(C)(=O)=O)C(=O)C1CC1 | inactive |
| CCC(=O)Nc1ccc2c(c1)C(=O)N(C)[C@@H]1CC[C@H](CC(=O)NCCN3CCCCC3)O[C@H]1CO2 | inactive |
| CC(C)N(C[C@H]1[C@H](c2ccccc2)[C@@H](CO)N1S(C)(=O)=O)C(=O)CN(C)C | inactive |
| COc1cccc(-c2nc(NCCN3CCOCC3)c3ccccc3n2)c1O | inactive |
| CC(=O)N1[C@H](CO)[C@@H](c2ccccc2)[C@H]1CN(C)C(=O)CN1CCOCC1 | inactive |
| CNC(=O)C[C@H]1CC[C@@H]2[C@H](COc3ccc(NC(=O)Nc4ccccc4OC)cc3C(=O)N2C)O1 | inactive |
| CCCNC(=O)C[C@@H]1CC[C@@H]2[C@H](COc3ccc(NC(=O)Nc4ccccc4F)cc3C(=O)N2C)O1 | inactive |
| CN1C(=O)c2cc(NC(=O)c3ccccc3F)ccc2OC[C@H]2O[C@H](CC(=O)NCc3ccc4c(c3)OCO4)CC[C@@H]21 | inactive |
| O=C(NC[C@@H]1N[C@@H](CO)[C@H]1c1ccccc1)C1CCC1 | inactive |
| CN(c1ccccc1)S(=O)(=O)c1ccc(C(=O)Nc2cccc(S(=O)(=O)N3CCOCC3)c2)cc1 | inactive |
| CCCN(C[C@@H]1N[C@@H](CO)[C@H]1c1ccc(-c2cccnc2)cc1)C(C)=O | inactive |
| COc1ccc(-c2cc(-c3nc4ccccn4c3NCc3ccccc3)ccc2OC)cc1 | inactive |
| CCCNC(=O)N1[C@H](CNC(=O)c2ccc(F)cc2)[C@H](c2ccccc2)[C@@H]1CO | inactive |
| COc1ccc(C#Cc2ccc3c(c2)O[C@H](CN(C)C(=O)CN2CCOCC2)[C@H](C)CN([C@@H](C)CO)S3(=O)=O)cc1 | inactive |
| Cc1cc(C)nc(NS(=O)(=O)c2ccc(NC(=S)NC(=O)C3CCCC3)cc2)n1 | inactive |
| Cc1ccc(-c2noc(CCC(=O)Nc3ccccc3C)n2)cc1 | inactive |
| Cc1cc(C(=O)Nc2cccc(O)c2)co1 | inactive |
| COc1cccc(C(=O)Nc2ccc3c(c2)C(=O)N(C)[C@@H]2CC[C@@H](CC(=O)NCc4ccc(F)cc4)O[C@@H]2CO3)c1 | inactive |
| O=C(Nc1ccccc1N1CCN(C(=O)c2ccc(Cl)cc2)CC1)c1cccnc1 | inactive |
| O=C(COC(=O)Cc1ccc(S(=O)(=O)N2CCOCC2)s1)Nc1ccc2c(c1)OCO2 | inactive |
